Compound activity: PubChem BioAssay, National Center for Advancing Translational Sciences (NCATS)
D1 antag – human D1 dopamine receptor antagonism. hit rate 3.2% among 360,000. activity change, negative = inhibition, % at 10 µM. P21728. HEK293 TREx D1 cells, calcium flux, dopamine EC80; stronger effect = lower value; in the data active means activity change below about -30%; further: on the % scale 0 is the no-effect control and ±100 the full control effect
Target sequence (P21728 whole entry, looked up): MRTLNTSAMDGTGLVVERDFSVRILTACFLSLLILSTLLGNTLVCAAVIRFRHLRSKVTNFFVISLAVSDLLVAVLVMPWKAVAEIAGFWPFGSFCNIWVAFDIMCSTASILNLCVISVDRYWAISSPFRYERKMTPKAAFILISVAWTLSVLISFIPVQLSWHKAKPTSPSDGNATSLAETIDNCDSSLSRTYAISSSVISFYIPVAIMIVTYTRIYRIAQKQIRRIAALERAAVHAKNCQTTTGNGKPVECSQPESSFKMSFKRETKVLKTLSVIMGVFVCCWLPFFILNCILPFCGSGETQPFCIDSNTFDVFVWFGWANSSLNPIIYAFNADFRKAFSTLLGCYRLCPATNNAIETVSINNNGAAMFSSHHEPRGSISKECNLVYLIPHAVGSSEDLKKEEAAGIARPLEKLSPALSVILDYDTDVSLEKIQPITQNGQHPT
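Using tetracycline-induced force-coupled D1 Hek293 cells and a calcium dye, signals were followed for 180 s after compound, then for 180 s after EC80 dopamine, to detect inhibitors.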
TRHR ag – agonists of human TRH receptor | P34981 | TRHR cells, calcium flux fluo-8, FDSS agonist mode | activation, % at 2 µM | hit rate 0.18% among 360,000; further: 0% is about no effect
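Steps: seed TRHR cells overnight; add fluo-8 no-wash Ca dye, RT 30 min–1.5 h; record 10 s baseline; pin-transfer compounds; monitor fluorescence 1 cycle/s for the agonist window. Calcium increases flag candidate agonists.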
Epigenetic derep – epigenetic control regulation, reporter derepression. murine LDR cells, GFP reporter derepression, 30 h. Potency, µM (series often up to 53.9 µM), without a hit: top-dose GFP activation, hits mostly activators. hit rate 0.2% among 280,000. AID 1865; active means well fitted activation curve with a large enough effect; further: potency means the concentration at half of the fitted maximal effect; % of control where 0% means no effect; nearly all actives have a fitted effect of over 60% in size
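Derepression of a silenced CMV-GFP reporter in murine LDR cells is scored by enumerating GFP-positive cells with a laser-scanning microplate cytometer after 30 hours of treatment at 37 C.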
D1 agonist – human D1 receptor agonism | HEK293 T-REx D1 cells, calcium flux, agonist mode | hit rate 1% among 360,000 | P21728 | AID 504660 | activation, % at 2 µM; further: 0% is about no effect
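Agonism was scored from calcium flux recorded over 180 s (1 read/s) after pintool compound addition, following a 10-cycle baseline. Cells were inducible force-coupled HEK293 TREx D1, plated overnight at 30 C and loaded with no-wash calcium dye.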
TRHR enhancer – allosterically enhances the human TRH receptor; P34981; TRHR cells, fluo-8 calcium fluorescence, EC20 TRH enhancement; enhancement, % at 2 µM; hit rate 0.66% among 360,000; in the data active means enhancement above about 30%; further: 0% is about no effect
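TRHR-expressing cells loaded with fluo-8 calcium dye were read kinetically (ex 480/em 530) during compound addition, then stimulated with an EC20 of TRH (10 nM final). Enhancement of the Gq-mediated intracellular calcium response was scored.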
D1 potentiator – potentiators of human D1 dopamine receptor | P21728 | HEK293 TREx D1 cells, calcium flux, dopamine EC20 potentiation | potentiation, % at 10 µM | hit rate 0.036% among 360,000; in the data active means potentiation above about 30%; further: 0% is about no effect
Numbers without * were called inactive; ? = inconclusive; nt = not tested or not shown; ! = not active in a repeat; [ ] = another dose, or the depositor's remark. This is a sample that favours compounds with a hit; in the whole collection about 4.6% have one here. Unless noted, no stated cut-off is given here; in the data, active means activation above about 30%; inactive means the rest.

SMILES	D1 antag	TRHR ag	Epigenetic derep	D1 agonist	TRHR enhancer	D1 potentiator
O=C(NCCCN1CCOCC1)c1ccco1	-35.3*	0.0	-1.0%	2.1	1.9	-3.2
Cc1ccc(S(=O)(=O)N(CC(=O)Nc2cccc(C(F)(F)F)c2)C(=O)N2CCN(C)CC2)cc1	-38.4*	-0.1	nt	2.2	15.6	-5.5
Cc1cccc(NC(=O)CSC2=NN3CCCC(=O)N=C3S2)c1C	-32.8*	1.1	-0.2%	1.3	-3.0	-7.5
CCOc1ccc(NS(=O)(=O)c2ccc(C(=O)NCc3ccncc3)cc2)cc1	4.7	1.3	nt	11.9	-1.3	-10.2
Cc1cccc(N2CCN(C(=O)C3CCN(S(=O)(=O)c4cccs4)CC3)CC2)c1C	-34.1*	-1.7	-0.7%	-2.6	-13.0	-2.1
CCN1CCN(CCCOc2ccc(Cl)cc2Br)CC1	-21.5	-1.0	0.0%	58.9*	-3.5	-8.2
CCc1nc(N2CCC3(CC2)OCCO3)c2nnn(Cc3ccccc3)c2n1	-10.7	0.6	0.0%	2.3	37.1*	2.2
CC(C)CC(=O)N(Cc1ccccc1)S(=O)(=O)c1ccc2c(c1)oc(=O)n2C	-19.5	1.7	1.3%	6.3	1.0	-3.4
CCOC(=O)CNc1ncc(C(F)(F)F)cc1Cl	19.7	0.4	-0.3%	4.2	1.0	-4.0
CNS(=O)(=O)c1cccc(C(=O)OCC(=O)c2cc(C)n(-c3ccc4c(c3)OCO4)c2C)c1	-38.5*	0.3	-4.4%	2.6	-15.9	-11.1
C/C(=N\OC(=O)c1ccc(Cl)cc1)c1nccs1	-31.9*	-0.1	4.3%	0.8	3.9	-12.7
COc1ccc(C(=O)NC2(C(F)(F)F)C(=O)NC(C)=C2C#N)cc1 (centres undefined)	-9.1	0.2	-0.2%	-0.9	41.1*	-1.8
CC1CCN(S(=O)(=O)c2ccc3[nH]ccc3c2)CC1	12.1	0.3	-1.2%	-4.2	4.8	3.3
Nc1cc2c3c(cccc3c1)C(=O)N(CCN1CCCC1)C2=O	-4.9	12.3	?	55.7*	4.6	-0.1
COc1cccc(C(=O)CN2C3=NCCCN3c3ccccc32)c1	17.8	1.6	0.0%	3.7	-2.9	-2.1
Cc1nc2ccccc2cc1OCc1ccccc1	-59.0*	1.2	1.1%	16.8	1.2	-6.7
CC1C(=O)N2CCCc3cc(S(=O)(=O)Nc4ccccc4F)cc1c32 (centres undefined)	5.6	-0.1	nt	5.1	4.8	-0.9
CCC(=O)N1CCc2cc(CNC(=O)c3ccc(C#N)cc3)ccc21	33.1	-0.4	-0.2%	0.1	-0.8	-2.6
O=C1c2ccccc2C(O)N1c1ccc(Cl)cc1 (centres undefined)	-0.8	0.1	0.8%	0.0	-3.3	1.8
CCc1ccccc1-n1c2c(cc(-c3nc(-c4ccc(Cl)cc4)cs3)c1=O)C(=O)CC(C)(C)C2	0.3	1.0	-0.9%	0.7	-8.8	1.0
CC[n+]1ccc2cc(OC)c(OC)cc2c1Cc1ccc(OC)c(OC)c1	-49.2*	1.9	1.0%	-0.9	-3.5	0.1
CC1CCC2C(=O)OC(CO)CN2C1c1ccc(Br)cc1 (centres undefined)	nt	nt	1.1%[10.1 µM]	nt	nt	nt
Cc1cccc(CSc2cn(CC(=O)N3CCOCC3)c3ccccc23)c1	-33.4*!	-0.2	7.2%	1.6	-0.4	0.9
CCc1ccc(-n2nc(C)c3c(C)cc(=O)n(CC(=O)NCc4ccc(C)cc4)c32)cc1	-0.1	0.5	11.8%	1.2	3.1	-3.8
CCOC(=O)c1cc(OC(=O)c2cccnc2)n(-c2ccccc2)n1	-39.2*	0.4	-1.0%	-0.4	0.4	6.3
SMILES	D1 antag	TRHR ag	Epigenetic derep	D1 agonist	TRHR enhancer	D1 potentiator
CC(=O)c1ccc(NC(=O)CN2CCN(S(=O)(=O)c3ccc4ccccc4c3)CC2)cc1	-35.3*	0.8	nt	35.0*	2.0	nt
COc1cc2c(=O)c(C(=O)c3ccc(F)cc3)cn(Cc3cccc(F)c3)c2cc1OC	-24.8	-0.3	-1.1%	-0.4	8.9	0.0
COc1cc(NC(=O)c2c(C)oc3ncnc(N4CCCCC4)c23)cc(OC)c1	-0.4	-1.9	-0.4%	0.7	-3.3	6.3
COc1ccc(OCC(=O)Nc2cc(S(=O)(=O)N3CCCC3)ccc2Cl)cc1	12.7	0.6	nt	10.5	9.6	-3.6
CCc1ccc(CNC(=O)C2CCCN(S(=O)(=O)c3ccc4c(ccn4C)c3)C2)cc1 (centres undefined)	-9.1	0.5	15.3%	3.4	1.6	-2.9
COc1ccc(C)cc1NS(=O)(=O)c1cnc(N)nc1	37.3	-0.2	0.0%	10.6	-4.6	-1.1
CCOC(=O)C1CCN(C(=O)c2ccc(N3CCCC3=O)cc2)CC1	4.6	3.1	nt	3.1	34.2*	-3.3
CC1=C(C(=O)Nc2cccnc2)C(c2cccc(F)c2)n2nc(SCc3ccccc3)nc2N1 (centres undefined)	-14.7	0.2	0.1%	-0.7	-6.8	-0.1
Cc1cccc(NC(=O)c2cnn(-c3ccccc3)c2-n2cccc2)c1C	-4.6	-2.2	-3.2%	14.0	-0.5	-1.6
O=[N+]([O-])c1ccc(N2CCN(c3ccc(F)cc3)CC2)cc1	-11.4	1.4	nt	0.7	-0.6	0.8
CCc1ccc(NCc2cc3cc4c(cc3n(CC(=O)Nc3ccccc3Cl)c2=O)OCO4)cc1	-17.8	29.1	3.5%	65.5*	-7.4	-2.5
CCCCOC(=O)CSc1nc2c(cc1C#N)C(=O)CC(C)(C)C2	-38.6*	-1.1	0.1%	0.7	-3.6	3.0
CCn1c2ccc(OC)cc2c2nc3ccccc3nc21	-22.3	-0.7	-2.0%	7.0	0.5	-4.0
CC(CNC(=O)c1ccc2nc(Cc3ccccc3)oc2c1)c1ccccc1 (centres undefined)	-15.7	0.9	0.0%	19.3	0.4	3.0
COC(=O)Cn1nc(-c2ccc(C)cc2)c2ccccc2c1=O	-74.6*	-0.4	1.2%	1.4	-5.6	-8.5
CCCOc1ccc(C(=O)Nc2cc3c(cc2N2CCOCC2)n(C)c(=O)n3C)cc1	2.1	-0.6	0.4%	-0.1	0.7	2.4
COc1cccc([C@H](O)Cn2cc(-c3cccc(CON=C(C)C)c3)nn2)c1	nt	nt	0.0%[10.1 µM]	nt	nt	nt
COc1ccc(N2CC(NC(=O)c3ccc(S(=O)(=O)N4CCCCC4)cc3)CC2=O)cc1 (centres undefined)	nt	-0.3	7.3%	1.1	-3.0	-0.1
O=C(NCc1ccccc1CN1CCCC1)c1cccc(S(=O)(=O)N2CCCC2)c1	-12.7	0.4	nt	3.3	7.0	-1.5
O=C(NCCc1ccccc1)/C(=C\c1ccc([N+](=O)[O-])cc1)NC(=O)c1ccco1	-38.1*	-0.5	nt	5.9	-8.6	-2.6
